Inconclusive results are not listed. Where a call stands in place of a potency, no number is given. The source made the active and inactive calls. Calls come from the whole dose curve; as a rule, active = well fitted curve in the direction sought with a large enough effect; inconclusive = small, poorly fitted or top-dose-only effect, or another doubt; inactive = no such curve, though single readings can be large; an effect the other way counts as inactive or inconclusive.
assay: qHTS of pediatric cancer cell lines to identify multiple opportunities for drug repurposing: Primary screen for SK-N-MC cells (AID 1347093); conditions: SK-N-MC viability, CellTiter-Glo luminescence, 48 h; series mostly up to 46 µM
In short: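 Metabolically active cells were quantified by ATP-dependent luminescence (CellTiter-Glo, 15 min at room temperature) following 48 h treatment. Cells had been plated at 500-1,000 per well and settled for 5 h beforehand.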
Potency is the fitted concentration of half-maximal effect.

Row | SMILES | Potency
1 | CCOC(=O)O[C@]1(C(=O)OCCl)CC[C@H]2[C@@H]3CCC4=CC(=O)C=C[C@]4(C)[C@H]3[C@@H](O)C[C@@]21C | inactive
2 | C[C@H]1C[C@H](O)c2ccsc2S1(=O)=O | inactive
3 | CCN(CC)CC(=O)Oc1ccc(NC(C)=O)cc1 | inactive
4 | COC(=O)c1cc(Cl)c(NC(C)=O)cc1OC | inactive
5 | C[N+]1(C)CCC(OC(=O)C(O)(c2ccccc2)C2CCCC2)C1 (configuration not stated) | inactive
6 | CCOC(=O)C(O)c1ccccc1 (configuration not stated) | inactive
7 | CCN1CCCC1CN (configuration not stated) | inactive
8 | Cc1cc2nc3ccc(=[N+](C)C)cc-3sc2cc1N | 1.33 µM (active)
9 | CCOC(=O)OCC/C(SC(=O)OCC)=C(\C)N(C=O)Cc1cnc(C)nc1N | inactive
10 | CCN(CC)CCN | inactive
11 | CC(C)(C)c1nnc(NS(=O)(=O)c2ccccc2)s1 | inactive
12 | CC(C)C(=O)Nc1cccc(C(F)(F)F)c1 | inactive
13 | CC(C)NCCCC1(C(N)=O)c2ccccc2-c2ccccc21 | inactive
14 | Oc1ccccc1-c1nnco1 | inactive
15 | CN=C(N)NC(=O)Nc1c(C)cccc1C | inactive
16 | Cc1cc(=O)oc2cc(O[C@@H]3SC[C@@H](O)[C@H](O)[C@H]3O)ccc12 | inactive
17 | CN1C(=O)c2ccccc2C1=O | inactive
18 | CCN1CCN(C(=O)N[C@@H](C(=O)N[C@@H]2C(=O)N3[C@@H]2SC(C)(C)[C@H]3C(=O)O)c2ccccc2)C(=O)C1=O | inactive
19 | O=C(C1CCCCC1)N1CC(=O)N2CCCc3ccccc3C2C1 (configuration not stated) | inactive

assay: qHTS of pediatric cancer cell lines to identify multiple opportunities for drug repurposing: Primary screen for BT-37 cells (AID 1347094); conditions: BT-37 viability, CellTiter-Glo luminescence, 48 h; series mostly up to 57.3 µM
In short: (§1)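 Quantitative HTS format: each compound titrated (MIPE 11 points from 0.78 nM, NPC 8 points from 0.59 nM) onto cells plated 5 hours earlier. After 48 h at 37 degrees C, CellTiter-Glo luminescence was recorded.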

Row | SMILES | Potency
20 | Cc1onc(-c2c(Cl)cccc2Cl)c1C(=O)Cl | inactive
21 | CCOC(=O)Oc1ccc(CCNC(=O)[C@H](CCSC)NC(C)=O)cc1OC(=O)OCC | inactive
22 | O=[N+]([O-])c1nccn1CO[C@@H](CO)[C@H](O)CO | inactive
23 | NS(=O)(=O)c1ccc(N2CCCCS2(=O)=O)cc1 | inactive
24 | O=C(O)CCC(=O)OC[C@@H](NC(=O)C(Cl)Cl)[C@H](O)c1ccc([N+](=O)[O-])cc1 | inactive
25 | CC(=O)c1ccc(O)c(C(N)=O)c1 | inactive
26 | O=C1c2ccccc2CCc2ccccc21 | inactive
27 | CCOC(=O)c1ccc(NC(=O)CN2CCCCC2)cc1 | inactive
28 | Cc1c(F)cc2c(=O)c(C(=O)O)cn3c2c1CCC3C (configuration not stated) | inactive
29 | CC(C)(C)NCC(O)COc1ccccc1OCC1CCCO1 (configuration not stated) | inactive
30 | Cc1ccc(O)cc1 | inactive
31 | CCCCC(CC)CNC(=O)CC(C)OC(=O)CCC(=O)O (configuration not stated) | inactive
32 | CCN(CC)CC(=O)OCC(=O)[C@@]1(O)CC[C@H]2[C@@H]3CCC4=CC(=O)CC[C@]4(C)[C@H]3[C@@H](O)C[C@@]21C | inactive
33 | OCCCc1ccccc1 | inactive
34 | O=C(CCCCC(=O)Nc1c(I)cc(I)c(C(=O)O)c1I)Nc1c(I)cc(I)c(C(=O)O)c1I | inactive
35 | Cc1cccc(OCC(O)CNC(C)(C)C)c1C (configuration not stated) | inactive
36 | Cc1ccc(C(=O)C(=O)O)cc1C | inactive
37 | CC(=O)Nc1c(I)c(NC(C)=O)c(I)c(C(=O)O)c1I | inactive
38 | CC(C)(Oc1ccc(Cl)cc1)C(=O)OCCCOC(=O)C(C)(C)Oc1ccc(Cl)cc1 | inactive
39 | O=C(CO)[C@@H](O)[C@H](O)[C@@H](O)CO | inactive

Row | SMILES | Potency
40 | CCOC(=O)O[C@]1(C(=O)OCCl)CC[C@H]2[C@@H]3CCC4=CC(=O)C=C[C@]4(C)[C@H]3[C@@H](O)C[C@@]21C | inactive
41 | C[C@H]1C[C@H](O)c2ccsc2S1(=O)=O | inactive
42 | CCN(CC)CC(=O)Oc1ccc(NC(C)=O)cc1 | inactive
43 | COC(=O)c1cc(Cl)c(NC(C)=O)cc1OC | inactive
44 | C[N+]1(C)CCC(OC(=O)C(O)(c2ccccc2)C2CCCC2)C1 (configuration not stated) | inactive
45 | CCOC(=O)C(O)c1ccccc1 (configuration not stated) | inactive
46 | CCN1CCCC1CN (configuration not stated) | inactive
47 | Cc1cc2nc3ccc(=[N+](C)C)cc-3sc2cc1N | 17.4 µM (active)
48 | CCOC(=O)OCC/C(SC(=O)OCC)=C(\C)N(C=O)Cc1cnc(C)nc1N | inactive
49 | CCN(CC)CCN | inactive
50 | CC(C)(C)c1nnc(NS(=O)(=O)c2ccccc2)s1 | inactive
51 | CC(C)C(=O)Nc1cccc(C(F)(F)F)c1 | inactive
52 | CC(C)NCCCC1(C(N)=O)c2ccccc2-c2ccccc21 | inactive
53 | Oc1ccccc1-c1nnco1 | inactive
54 | CN=C(N)NC(=O)Nc1c(C)cccc1C | inactive
55 | Cc1cc(=O)oc2cc(O[C@@H]3SC[C@@H](O)[C@H](O)[C@H]3O)ccc12 | inactive
56 | CN1C(=O)c2ccccc2C1=O | inactive
57 | CCN1CCN(C(=O)N[C@@H](C(=O)N[C@@H]2C(=O)N3[C@@H]2SC(C)(C)[C@H]3C(=O)O)c2ccccc2)C(=O)C1=O | inactive
58 | O=C(C1CCCCC1)N1CC(=O)N2CCCc3ccccc3C2C1 (configuration not stated) | inactive

assay: qHTS of pediatric cancer cell lines to identify multiple opportunities for drug repurposing: Primary screen for NB-EBc1 cells (AID 1347095); conditions: NB-EBc1 neuroblastoma viability, CellTiter-Glo luminescence, 48 h; series mostly up to 46 µM
In short: as §1

Row | SMILES | Potency
59 | Cc1onc(-c2c(Cl)cccc2Cl)c1C(=O)Cl | inactive
60 | CCOC(=O)Oc1ccc(CCNC(=O)[C@H](CCSC)NC(C)=O)cc1OC(=O)OCC | inactive
61 | O=[N+]([O-])c1nccn1CO[C@@H](CO)[C@H](O)CO | inactive
62 | NS(=O)(=O)c1ccc(N2CCCCS2(=O)=O)cc1 | inactive
63 | O=C(O)CCC(=O)OC[C@@H](NC(=O)C(Cl)Cl)[C@H](O)c1ccc([N+](=O)[O-])cc1 | inactive
64 | CC(=O)c1ccc(O)c(C(N)=O)c1 | inactive
65 | O=C1c2ccccc2CCc2ccccc21 | inactive
66 | CCOC(=O)c1ccc(NC(=O)CN2CCCCC2)cc1 | inactive
67 | Cc1c(F)cc2c(=O)c(C(=O)O)cn3c2c1CCC3C (configuration not stated) | inactive
68 | CC(C)(C)NCC(O)COc1ccccc1OCC1CCCO1 (configuration not stated) | inactive
69 | Cc1ccc(O)cc1 | inactive
70 | CCCCC(CC)CNC(=O)CC(C)OC(=O)CCC(=O)O (configuration not stated) | inactive
71 | CCN(CC)CC(=O)OCC(=O)[C@@]1(O)CC[C@H]2[C@@H]3CCC4=CC(=O)CC[C@]4(C)[C@H]3[C@@H](O)C[C@@]21C | inactive
72 | OCCCc1ccccc1 | inactive
73 | O=C(CCCCC(=O)Nc1c(I)cc(I)c(C(=O)O)c1I)Nc1c(I)cc(I)c(C(=O)O)c1I | inactive
74 | Cc1cccc(OCC(O)CNC(C)(C)C)c1C (configuration not stated) | inactive
75 | Cc1ccc(C(=O)C(=O)O)cc1C | inactive
76 | CC(=O)Nc1c(I)c(NC(C)=O)c(I)c(C(=O)O)c1I | inactive
77 | CC(C)(Oc1ccc(Cl)cc1)C(=O)OCCCOC(=O)C(C)(C)Oc1ccc(Cl)cc1 | inactive
78 | O=C(CO)[C@@H](O)[C@H](O)[C@@H](O)CO | inactive

Row | SMILES | Potency
79 | CCOC(=O)O[C@]1(C(=O)OCCl)CC[C@H]2[C@@H]3CCC4=CC(=O)C=C[C@]4(C)[C@H]3[C@@H](O)C[C@@]21C | inactive
80 | C[C@H]1C[C@H](O)c2ccsc2S1(=O)=O | inactive
81 | CCN(CC)CC(=O)Oc1ccc(NC(C)=O)cc1 | inactive
82 | COC(=O)c1cc(Cl)c(NC(C)=O)cc1OC | inactive
83 | C[N+]1(C)CCC(OC(=O)C(O)(c2ccccc2)C2CCCC2)C1 (configuration not stated) | inactive
84 | CCOC(=O)C(O)c1ccccc1 (configuration not stated) | inactive
85 | CCN1CCCC1CN (configuration not stated) | inactive
86 | Cc1cc2nc3ccc(=[N+](C)C)cc-3sc2cc1N | 10.6 µM (active)
87 | CCOC(=O)OCC/C(SC(=O)OCC)=C(\C)N(C=O)Cc1cnc(C)nc1N | inactive
88 | CCN(CC)CCN | inactive
89 | CC(C)(C)c1nnc(NS(=O)(=O)c2ccccc2)s1 | inactive
90 | CC(C)C(=O)Nc1cccc(C(F)(F)F)c1 | inactive
91 | CC(C)NCCCC1(C(N)=O)c2ccccc2-c2ccccc21 | inactive
92 | Oc1ccccc1-c1nnco1 | inactive
93 | CN=C(N)NC(=O)Nc1c(C)cccc1C | inactive
94 | Cc1cc(=O)oc2cc(O[C@@H]3SC[C@@H](O)[C@H](O)[C@H]3O)ccc12 | inactive
95 | CN1C(=O)c2ccccc2C1=O | inactive
96 | CCN1CCN(C(=O)N[C@@H](C(=O)N[C@@H]2C(=O)N3[C@@H]2SC(C)(C)[C@H]3C(=O)O)c2ccccc2)C(=O)C1=O | inactive
97 | O=C(C1CCCCC1)N1CC(=O)N2CCCc3ccccc3C2C1 (configuration not stated) | inactive
